HRas wt GTP bind = human HRas wildtype GTP binding, change in either direction; P01112; GST-Ras wt beads, Bodipy-FL-GTP binding, flow cytometry; actives lie on both sides; GTP binding activity, % at 10 µM; hit rate 0.14% among 190,000;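 active = GTP binding activity at least 20% away from the 100% baseline, either lowered as inhibitor or raised as activator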
Target sequence (P01112 whole entry, looked up): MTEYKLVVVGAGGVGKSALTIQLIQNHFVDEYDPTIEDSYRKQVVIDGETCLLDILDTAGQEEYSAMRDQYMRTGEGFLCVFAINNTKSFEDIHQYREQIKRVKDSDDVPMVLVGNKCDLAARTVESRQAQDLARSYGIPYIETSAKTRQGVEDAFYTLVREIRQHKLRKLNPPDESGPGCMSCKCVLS
Rab7 wt modul = modulators of GTP binding to dog Rab7 wildtype GTPase; GST-Rab7 beads, fluorescent GTP binding, flow cytometry; actives lie on both sides; untreated = 100%, excess cold GTP = 0%; GTP binding activity (percent of control), % at 10 µM; hit rate 0.055% among 190,000; AID 758;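 active = fluorescent GTP binding to Rab7 beads changed by at least 20 points from the 100% baseline, either direction, mostly lower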;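 also: median green fluorescence of bound Bodipy-FL-GTP per Rab7 bead population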
Rab2 wt GTP = changes GTP binding to wildtype dog Rab2A, up or down | GTP binding activity, % at 10 µM | hit rate 0.19% among 190,000 | P61105 | AID 760 | GST-Rab2 wt beads, Bodipy-GTP binding, flow cytometry;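 active = GTP binding activity at least 20 points away from 100%, either lowered or raised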
Rac1 wt modul = modulators of human Rac1 wildtype GTP binding | P63000 | GST-Rac1 beads, fluorescent GTP binding, flow cytometry; actives lie on both sides; 0 = cold GTP competed, 100 = untreated | GTP binding activity (% of control), % at 10 µM | hit rate 0.27% among 190,000 | AID 757;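 active = GTP binding activity at least 20 points away from the 100% control level, either lower or higher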
Rac1 act GTP bind = alters GTP binding to activated mutant human Rac1; hit rate 0.11% among 190,000; AID 764; P63000; GST-Rac1 activated beads, fluorescent GTP binding, flow cytometry; actives lie on both sides; 100% means binding = to untreated wells; percent activity (GTP binding), % at 10 µM;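 active = GTP binding at least 20 percentage points away from the 100% baseline, in either direction, so actives lie on both sides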
Cdc42 wt = changes GTP binding to wildtype human Cdc42. hit rate 0.2% among 190,000. P60953. percent activity (GTP binding), % at 10 µM. GST-Cdc42 beads, Bodipy-GTP binding, flow cytometry; actives lie on both sides;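 active = percent activity GTP binding at least 20 points away from the 100% baseline, either down as inhibitor or up as activator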;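 also: median bead fluorescence of bound Bodipy-FL-GTP at 100 nM; below 100% means less GTP binding so inhibitor and above means activator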
Target sequence (P60953 whole entry, looked up): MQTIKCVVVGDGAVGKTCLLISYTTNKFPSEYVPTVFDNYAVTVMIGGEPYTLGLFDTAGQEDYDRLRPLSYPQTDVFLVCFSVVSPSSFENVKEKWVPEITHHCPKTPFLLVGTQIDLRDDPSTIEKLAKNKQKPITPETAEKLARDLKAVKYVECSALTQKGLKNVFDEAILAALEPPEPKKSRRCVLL
Hits are given with their value; 0 = inactive; [ ] = dose if it differs, or a comment. A selection: hits, their analogues and other compounds. The true share with any hit is near 0.38%.

SMILES	HRas wt GTP bind	Rab7 wt modul	Rab2 wt GTP	Rac1 wt modul	Rac1 act GTP bind	Cdc42 wt
O=S1(=O)N=C(N(CCO)/N=C/c2ccccc2)c2ccccc21	72	0	70	70	0	71
Cc1ccc(CN2CCN(Cc3ccc4cc(F)ccc4n3)CC2CCO)o1 (stereo unspecified)	0	0	0	0	0	0
NC(=O)Cn1c(=O)n(CCC(=O)NCCSCc2ccccc2)c(=O)c2ccccc21	0	0	0	0	0	0
O=[N+]([O-])c1cc2oc3c(c2c(C=NCc2ccccc2)c1O)CCCC3	79	78	76	73	74	74
CC(C)N1CCC(N2CCN(Cc3cc4c(cc3Cl)OCO4)CC2CCO)CC1 (stereo unspecified)	0	0	0	0	0	0
O=C(c1cc2cc([N+](=O)[O-])ccc2s1)N1CCCCC1	0	0	0	0	0	0
COC(=O)/N=C/c1c(NCc2ccccc2)nc2c(C)cccn2c1=O	0	0	0	0	0	0
COc1ccc(/C=C2/N=C3CCCCCN3C2=O)cc1	0	0	0	0	0	0
Cc1ccc(COc2ccsc2C(=O)O)cc1	0	0	0	0	0	120[activator]
CC(CC(=O)O)Nc1ccccc1O (stereo unspecified)	0	0	0	0	0	0
CC(C)(C)NC(=O)CSc1nccn1Cc1ccccc1	0	0	0	75	0	77
O=C(CSc1ccc2nnc(-c3ccc(F)cc3)n2n1)N1CCCc2ccccc21	0	0	0	0	0	0
CC(C)c1nc2sc3c(=O)[nH]c(=S)[nH]c3c2c2c1CCC2	0	0	0	0	0	0
CCCCc1ncc(CN2CCN(Cc3ccc(C)cc3)C(CCO)C2)[nH]1 (stereo unspecified)	0	0	0	0	0	0
COc1ccc(S(=O)(=O)Nc2ccccc2C(N)=O)cc1OC	0	0	0	0	0	0
COC(=O)C1=C(C)NC(=O)/C1=C\c1cc(C)n(-c2c(C)cccc2C)c1C	122.0[activator]	0	123.0[activator]	0	0	121.0[activator]
O=C(Cn1nc2ccccc2n1)N/N=C/c1cc([N+](=O)[O-])ccc1O	73	0	70	61	79	70
Cc1cc(C)cc(NC(=O)COC(=O)CN=C2NS(=O)(=O)c3ccccc32)c1	0	0	0	0	0	0
O=C(NCc1ccc2c(c1)OCO2)c1ccc(S(=O)(=O)N2CCOCC2)cc1	0	0	0	0	0	0
COc1ccc2nc(-n3c(O)c(C4=c5ccccc5=NC4=O)[nH]c3=S)sc2c1	0	0	0	0	0	0
CC(SC(=S)N(C)Cc1cccs1)C(=O)O (stereo unspecified)	140[activator]	136[activator]	140[activator]	196[activator]	144[activator]	168[activator]
COCCn1c(=S)[nH]c2cc(C(=O)N3CCc4ccccc4C3)ccc2c1=O	0	0	0	124[activator]	0	0
CCC(Sc1nc(-c2ccccc2)cc(=O)[nH]1)C(=O)O (stereo unspecified)	0	0	0	0	0	0
O=C(NC1CCCCC1)c1noc2c1CCCCC2	0	0	0	120[activator]	0	0
Cc1ccc(NC(=O)CSCc2n[nH]c(=O)[nH]2)c(Br)c1	0	0	0	0	0	0
SMILES	HRas wt GTP bind	Rab7 wt modul	Rab2 wt GTP	Rac1 wt modul	Rac1 act GTP bind	Cdc42 wt
COc1ccc2nc(C)cc(SCC(=O)N/N=C/c3ccc(O)c(O)c3)c2c1	72	0	68	79	0	69
O=C(O)COc1ccccc1/C=N/NC(=O)c1cccc(S(=O)(=O)Nc2cccc(Cl)c2)c1	0	0	0	75	0	0
O=C(CSc1nccn1Cc1ccccc1)Nc1nccs1	0	0	0	0	0	0
Cc1c(C(=O)C(=O)NCc2cccs2)c2ccccc2n1C	0	0	0	0	0	0
COc1ccc(-c2nn3c(-c4ccccn4)nnc3s2)cc1OC	0	0	79	74	0	0
C=CCn1cn[nH]c1=S	0	0	0	0	0	0
Cc1cc(C(=O)NNC(=S)Nc2ccccc2)nn1C	0	0	0	0	0	0
O=C(O)c1ccc(CNCc2ccc(F)cc2)cc1	0	0	0	0	0	79
NS(=O)(=O)c1ccc(CCNC(=O)c2ccc3ccccc3n2)cc1	0	0	0	0	0	0
O=C(O)CSc1ncccc1C(=O)O	0	0	0	0	0	0

Screening results: PubChem BioAssay, NMMLSC
